Experimental data from ChEMBL document CHEMBL3433997, “St. Jude Leishmania screening dataset” (2016).

What was measured:
Format in all cases: functional
[1] = target: Solute carrier family 2, facilitated glucose transporter member 1 (Homo sapiens) (UniProt P11166); experiment: ST_JUDE_LEISH: Cytotoxicity at 2uM final concentration against transgenic Leishmania Mexicana promastigotes LmGLUT1 that are glucose transport deficient and complemented with the human glucose transporter GLUT1. Activity is measured by DNA content using SYBR green in vitro
[2] = target: Hexose transporter 1 (Plasmodium falciparum) (UniProt O97467); experiment: ST_JUDE_LEISH: Cytotoxicity at 2uM final concentration against transgenic Leishmania Mexicana promastigotes LmPfHT that are glucose transport deficient and complemented with the Plasmodium falciparum hexose transporter. Activity is measured by DNA content using SYBR green in vitro
[3] = target: Glucose transporter (Leishmania mexicana) (UniProt O61059); experiment: ST_JUDE_LEISH: Cytotoxicity at 2uM final concentration against transgenic Leishmania Mexicana promastigotes LmGT2 that are glucose transport deficient and complemented with the L. Mexicana glucose transporter 2. Activity is measured by DNA content using SYBR green in vitro

Sequence of Solute carrier family 2, facilitated glucose transporter member 1 (Homo sapiens) (P11166 whole entry): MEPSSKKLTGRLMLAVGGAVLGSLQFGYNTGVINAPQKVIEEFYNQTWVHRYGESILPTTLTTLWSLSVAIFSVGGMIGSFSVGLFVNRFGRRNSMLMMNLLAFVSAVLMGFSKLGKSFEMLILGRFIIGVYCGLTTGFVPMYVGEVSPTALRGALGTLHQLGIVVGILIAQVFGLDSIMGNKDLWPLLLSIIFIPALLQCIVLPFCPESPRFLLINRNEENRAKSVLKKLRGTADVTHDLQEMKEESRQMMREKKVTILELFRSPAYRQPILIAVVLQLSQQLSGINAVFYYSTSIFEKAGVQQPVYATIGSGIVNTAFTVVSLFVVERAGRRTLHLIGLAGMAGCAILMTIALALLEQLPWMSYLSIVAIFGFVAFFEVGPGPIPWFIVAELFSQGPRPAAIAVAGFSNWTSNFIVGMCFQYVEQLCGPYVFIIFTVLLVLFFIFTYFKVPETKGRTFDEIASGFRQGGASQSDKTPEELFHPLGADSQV

| Structure (SMILES) | inhibition [1] | inhibition [2] | inhibition [3] |
| --- | --- | --- | --- |
| Oc1ccc(CCNc2nc(NCc3ccccc3-c3ccccc3)nc(N3CCCNCC3)n2)cc1 | 0.19% | 2.05% | 0.48% |
| CCOC(=O)N1CCC(NC(=O)c2ccc(C(C)(C)C)cc2OC)CC1 | 3.46% | 3.5% | 3.13% |
| FC(F)(F)c1ccc2[nH]c(-c3ccc(-c4ccc(CNCCN5CCNCC5)cc4)s3)nc2c1 | 9.4% | 10.4% | 9.03% |
| CN1CCN(CCCN(C(=O)Nc2cc(C(F)(F)F)cc(C(F)(F)F)c2)c2ccccc2Cc2ccccc2)CC1 | 0.6% | 0.83% | -8.69% |
| O=S(=O)(c1ccccc1Cl)N1CCCCC(c2ccc(C(F)(F)F)cc2)=N1 | 1.24% | 2.48% | -2.05% |
| O=C(Nc1ccc(-c2cccc(-c3nc4ccccc4[nH]3)c2)cc1)Nc1ccc2c(c1)OCO2 | 1.87% | 2.62% | 0.58% |
| C#CCN(Cc1cc2c(=O)[nH]c(N)nc2cc1C)c1ccc(C(=O)N[C@@H](CCC(=O)O)C(=O)O)cc1 | 6.81% | 0.4% | 8.07% |
| COc1ccc(C)cc1NC(=O)CSc1nc2cccnc2n1C1CCCCC1 | 5.9% | 4.88% | 3.28% |
| O=C(NC1CC1)c1cnc(N2CCC(Cc3ccccc3)CC2)c(Cl)c1 | 0.75% | -0.08% | -0.03% |
| COc1ccc(CN2CCC(CNCCc3ccccc3Cl)CC2)cc1 | 19.2% | 11.1% | 12.5% |
| CCC(=C(CC)c1ccc(O)c(CNC2CCCCC2)c1)c1ccc(O)c(CNC2CCCCC2)c1 | 23.6% | 8.98% | -1.26% |
| COC(=O)c1cc(/C(C)=N/Nc2nc3ccccc3[nH]2)ccc1O | 4.85% | 5.41% | 1.77% |
